Screens: PubChem BioAssay, National Center for Advancing Translational Sciences (NCATS)
Most compounds without a hit are left out; they make up all but 8.3% or so of the library.
HCMV antiviral – qHTS Assay for inhibitors of the human cytomegalovirus (HCMV) | HFF cells, HCMV-luciferase reporter, 72 h; hits give low values | 4.5% of 410,000 active | activity change, negative = inhibition, % at 57.5 µM; in the data active = activity change below about -60%; inconclusive = no clear call, values can overlap the other calls; inactive = above about -39%
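Inhibition of viral replication was scored as loss of reporter luminescence in HFFs infected with HCMV-luciferase (MOI 1 PFU/cell) for 72 h; compounds tested at 2 doses, normalized to buffer and Salinomycin controls.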
FMDV antiviral – High Throughput Screening for Foot and Mouth Disease Virus Antivirals. 1.2% of 410,000 active. FMDV antiviral cell-based qHTS. AID 1159524, 2015. Potency, µM (series often up to 57.9 µM), for inactives: at the top dose activity change, negative = inhibition, usual class: inhibitors; calls by dose curve; tested in HEK293T cells; also: read-out not given here; potency is read from the fitted curve at half-maximal effect; nearly all actives have a fitted effect of over 45% in size
FBPA Giardia inh – qHTS Assay for Inhibitors of Fructose-1,6-bisphosphate Aldolase from Giardia Lamblia. A8B2U2. purified Giardia FBPA. Potency, µM (doses to about 59.6 µM), inactives show at the highest dose activity, negative = inhibition, hits mostly inhibitors. 0.71% of 290,000 active. AID 2451, 2010; also: potency is read from the fitted curve at half-maximal effect; nearly all actives have a fitted effect of over 55% in size
Target sequence (A8B2U2 whole entry, looked up): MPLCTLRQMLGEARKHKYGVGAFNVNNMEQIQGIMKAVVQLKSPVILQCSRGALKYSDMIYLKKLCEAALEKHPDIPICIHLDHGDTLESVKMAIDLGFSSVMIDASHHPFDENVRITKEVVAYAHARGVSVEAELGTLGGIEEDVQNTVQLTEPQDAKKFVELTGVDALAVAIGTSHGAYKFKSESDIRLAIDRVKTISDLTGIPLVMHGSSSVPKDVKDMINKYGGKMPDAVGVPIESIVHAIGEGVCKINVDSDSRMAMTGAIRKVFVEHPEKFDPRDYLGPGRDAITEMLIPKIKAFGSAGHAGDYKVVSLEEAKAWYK
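Giardia FBPA (40 nM reagent) was preincubated 10 min at RT with compound (up to 57.5 uM final), then substrate plus GAPDH/TPI/NAD/arsenate coupling system with diaphorase/resazurin was added; resorufin fluorescence (525/598 nm) was read after 20 min.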
Marburg entry inh – qHTS for inhibitors of binding or entry into cells for Marburg Virus; Marburg virus pseudotyped entry inhibition, cell reporter; 1.8% of 300,000 active; AID 540276, 2011; Potency, µM (doses to about 37.8 µM), without a hit: at the top dose activity change, negative = inhibition, usual class: inhibitors; calls by dose curve; tested in HEK293 cells; also: potency is read from the fitted curve at half-maximal effect
HCV inh – qHTS Assay for Inhibitors of Hepatitis C Virus (HCV). Potency, µM (series often up to 41.8 µM), inactives show at the highest dose activity change, negative = inhibition, hits mostly inhibitors. 3.4% of 340,000 active. Huh7.5.1 HCVcc-Cre infection, luciferase reporter, 44 h; also: potency is read from the fitted curve at half-maximal effect
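HCVcc-Cre virus at an moi near 0.5 was added right after compound to cells cultured 4 h from seeding (1,000 cells/well). Luciferase activity was determined 44 h later, 15 min after substrate addition at RT.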
LASV entry inh – qHTS for Inhibitors of binding or entry into cells for Lassa Virus; Lassa virus pseudotype entry inhibition, cell reporter; Potency, µM (highest dose often 37.9 µM), inactives show top-dose activity change, negative = inhibition, usual class: inhibitors; 1.2% of 300,000 active; calls by dose curve; tested in HEK293 cells; also: potency is read from the fitted curve at half-maximal effect; nearly all actives have a fitted effect of over 50% in size
An asterisk follows results filed as active; ? = inconclusive; . = no result given; + = active, no number; ! = a repeat was not active; [ ] = remark or other dose. Unless noted, calls follow the shape of the dose curve; as a rule, active = well fitted curve in the direction sought with a large enough effect; inconclusive = small, poorly fitted or top-dose-only effect, or another doubt; inactive = no such curve, though single readings can be large; an effect the other way counts as inactive or inconclusive. % is scaled to controls: 0 for no effect and ±100 for the full control effect.

SMILES | HCMV antiviral | FMDV antiviral | FBPA Giardia inh | Marburg entry inh | HCV inh | LASV entry inh
COc1cc(C(=O)CC2(O)C(=O)N(Cc3ccccc3Cl)c3ccccc32)cc(OC)c1OC (centres undefined) | -70.7* | -11.7% | . | -26.1%[46.1 µM] | . | ?
Cc1cnc(CNc2ccnc(-c3ccoc3)n2)cn1 | . | 5.2% | -13.4% | . | . | .
COc1ccc(Br)cc1C(=O)Nc1ccc(O)cc1 | -5.7 | . | -1.7% | 25.3% | 3.98µM* | -10.2%
N[C@@H]1CCc2cc(O)c(O)cc2C1 | . | . | . | 4.8% | . | .
COc1ccc(/C=N/Nc2cc(C)nc3ccccc23)cc1 | -103.7* | ? | 2.2% | ? | ? | ?
Cc1ccccc1N/C(SCc1cccc(Br)c1)=C(/C#N)C(N)=O | -68.5* | -26.2% | -24.1% | 16.9% | -25.3% | -20.8%
C=CCOc1ccccc1CNc1ccc2c(c1)OCCO2 | . | 17.8µM* | ? | ? | ? | 11.2µM*
NC(Cc1ccc(O)cc1)C(=O)NN=Cc1ccc(N(CCCl)CCCl)cc1 (centres undefined) | -16.9 | 0.0% | . | 1.26µM* | ? | 3.98µM*
CCC(CC)C(=O)Nc1ccc2nc(SCC(=O)N3CCCC3)sc2c1 | 13.7 | -16.0% | . | 11.0%[46.1 µM] | . | -3.3%[46.1 µM]
O=C1OCC(CO)(CO)N=C1NNc1ccccc1Cl | -66.1* | . | -1.7% | 18.0% | 26.7% | -4.3%
Cc1ccc(F)c(C(=O)N2CC3ON=C(c4c(F)cccc4Cl)C3C2)c1F (centres undefined) | 3.6 | . | . | . | . | .
Cc1noc(-c2ccc(Cl)cc2)c1C(=O)O/N=C(\N)c1ccc(C(C)(C)C)cc1 | -99.7* | 25.1µM* | -4.3% | ? | ? | ?
Cc1ccc(CS(=O)(=O)c2ccc(C(=O)N3CCN(c4ccccn4)CC3)cc2[N+](=O)[O-])cc1 | -91.4* | 15.8µM* | -6.4% | ? | ? | -24.0%
COc1ccccc1/C=C/c1nc(C#N)c(N2CCN(C)CC2)o1 | 8.2 | -15.8% | . | -0.4%[46.1 µM] | . | -27.8%[46.1 µM]
CC(C)(C)NC(=O)CN(Cc1cccs1)C(=O)C1COc2ccccc2O1 (centres undefined) | 28.9 | 19.1% | 3.5% | 0.0% | 12.2% | -20.1%
Cc1cccc(CNC(=O)Cc2csc3ccccc23)c1 | 39.8 | 47.1% | . | ? | . | 2.8%[46.1 µM]
COC(=O)c1cn[nH]c1NC(=S)Nc1ccc(C)cc1Cl | 12.6 | ? | 9.5% | ? | ? | 7.3µM*
COc1ccc(O)c(/C=N/n2c(-c3ccco3)csc2=Nc2cccnc2)c1 | 39.6 | ? | 1.2% | -2.0% | -1.2% | ?
CCOC(=O)CNC(=O)c1cc2c(=O)n(CC)c3ccccc3c2s1 | 8.7 | 15.5% | . | -3.0%[46.1 µM] | . | 23.1%[46.1 µM]
C=C1C(=O)O[C@@H]2[C@H]3O[C@]3(C)CC/C=C(\C)CC[C@@H]12 | -12.0 | 31.6µM*! | . | 22.4µM* | -10.8% | .
Oc1ccc2ccccc2c1/C=N/Nc1nnc(-c2ncc[nH]2)c2ccccc12 | -102.3* | -2.6% | 7.5% | 6.51µM* | 3.16µM* | ?
COC(=O)c1ccc(NC(=O)CC2C(=O)N(c3cccc(F)c3)C(=O)N2CC(C)C)cc1 (centres undefined) | -4.2 | -8.3% | . | -17.4%[46.1 µM] | . | 0.3%[46.1 µM]
COc1ccc(Br)cc1C(=O)Nc1ccc(C(=O)O)cc1 | 29.7 | 8.6% | 14.1% | -0.1%[46.1 µM] | ? | 5.5%[46.1 µM]
O=C(CSc1oc(-c2ccco2)nc1S(=O)(=O)c1ccc(Br)cc1)c1ccc(Cl)cc1 | -20.1 | 4.0% | . | -15.8%[46.1 µM] | . | ?
COc1ccc(CNC(=O)CN2C(=O)COc3ccc(S(=O)(=O)N4CCCCCC4)cc32)cc1 | ? | -6.9% | . | . | . | -13.0%[46.1 µM]
COc1cc(/C=C/C(=O)N2CCCCC2=O)cc(OC)c1OC | . | . | 9.1% | . | . | .
O=C(NCCc1ccc(Cl)cc1)c1ccc2c(c1)N(Cc1ccc(F)cc1Cl)C(=O)CS2 | -63.6* | -23.5% | . | -27.8%[46.1 µM] | . | ?
